Consider 59 molecules from PubChem BioAssay AID686970 (National Center for Advancing Translational Sciences (NCATS), 2013).

Screen size: about 360,000 compounds; about 6,000 (1.7%) were called active. Where a call stands in place of a potency, no number is given. Not shown: some 8% with an inconclusive outcome. Many of the other results were omitted from the sample, so actives are more common in it than they were. A number with no mark means an inactive call. Calls follow the shape of the dose curve; as a rule, active = well fitted cell-killing curve with a large enough effect; inconclusive = small, poorly fitted or top-dose-only effect, or effect the other way; inactive = flat fitted curve, though single readings scatter.
Potency is read from the fitted curve at half-maximal effect.

This experiment is described as follows: qHTS for induction of synthetic lethality in tumor cells producing 2HG: qHTS for the HT-1080-NT fibrosarcoma cell line.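 Also: NT is the 2HG producing partner of a matched IDH1 knockdown line; nearly all actives have a fitted effect of over 55% in size.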 The note with it: HT-1080-NT fibrosarcoma viability, CellTiter-Glo ATP luminescence, 48 h; series mostly up to 46.1 µM. The essentials:
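Read-out is CellTiter-Glo luminescence after 10 minutes at room temperature, following 48 hours' compound treatment of HT-1080-NT cells (750 cells/well, RPMI, 5% FBS, 37 degrees C).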
Background: qHTS replaces the single test concentration by a dilution series.
On to `CC(C)CCNC(=O)c1[nH]c(C(F)(F)F)nc1-c1ccccc1`, for which the Potency entry is “inactive”.

As for `Nc1ncnc2c1ncn2[C@@H]1O[C@H](C(=O)NCC(F)(F)F)[C@@H](O)[C@H]1O`, the Potency entry was “inactive”.

As to `C=CCn1c2c(c3ccccc31)CCC2`, the Potency entry is “inactive”.

Regarding `O=C(CC[C@H]1O[C@@H](n2ccc(=O)[nH]c2=O)[C@H](O)[C@@H]1O)N[C@H](Cc1ccccc1)C(=O)NCc1ccco1`, the Potency result is “inactive”.

On to `Cc1cccc(C)c1NC(=O)C(Cl)C(=O)c1ccccc1` (centres undefined), for which the Potency is 16.4 µM (active).

Regarding `COc1ccc(-c2cc(C)nc3nc(N)nn23)cc1`, the Potency result was “inactive”.

In the case of `CCNC(=O)c1ccc(OCC(=O)Nc2ccc(F)cc2)c(OC)c1`, the Potency result is “inactive”.

In the case of `CC(C)CN1CCC1(C)C(=O)Nc1ccc(OC(F)F)cc1` (centres undefined), the Potency result is “inactive”.

In the case of `COc1ccccc1N1CCN(C(=O)c2c(-c3c(Cl)cccc3Cl)noc2C)CC1`, the Potency result is “inactive”.

For `CCCCN(CCCC)CC(O)Cn1c2ccccc2c(=O)c2ccccc21` (centres undefined), the Potency result is “inactive”.

Regarding `CNS(=O)(=O)c1ccc2c(c1)[nH]c(=S)n2C`, the Potency result is “inactive”.

With `Cc1ccc(S(=O)(=O)N[C@H]2CCC[C@@H]2O)cc1`, the Potency entry was “inactive”.

Take `CC(C)(C(=O)N1CCC1(C)C(=O)NS(=O)(=O)c1ccc(Br)cc1)c1ccccc1` (centres undefined): the Potency entry was “inactive”.

For the molecule `O=C(Nc1ccccc1Cl)/C(Cl)=C(\Cl)S(=O)c1ccccc1` (centres undefined), the Potency is 20.6 µM (active).

Consider `CC1(c2ccccc2)NC(=O)N(CC(=O)Nc2cc(Cl)ccc2N2CCOCC2)C1=O` (centres undefined), for which the Potency entry was “inactive”.

In the case of `COc1ccc(Nc2cc(Sc3ccc(OC)cc3)ncn2)cc1`, the Potency entry was “inactive”.

Take `O=C(c1cccc([N+](=O)[O-])c1)N1CCN(Cc2ccccc2)CC1`: the Potency entry was “inactive”.

With `CS(=O)(=O)N(CC(O)Cn1c2ccccc2c2ccccc21)c1cccc2ccccc12` (centres undefined), the Potency is 18.4 µM (active).

With `CCNC(=O)C1(C)CCCN(C(=O)c2c(C)noc2C)C1` (centres undefined), the Potency result is “inactive”.

Take `CC(C)(C)Cc1c(C2CCCCC2)nc2ccc(Br)cn12`: the Potency entry was “inactive”.

Consider `COc1ccc(C2OC(CCc3ccccc3)Cc3[nH]c(=S)[nH]c(=O)c32)cc1` (centres undefined), for which the Potency entry was “inactive”.

Consider `Cc1ccc(-c2ccc(CN3C(C)C(=O)N(Cc4cn(CCC5OCCCO5)nn4)CCS3(=O)=O)cc2)cc1` (centres undefined), for which the Potency entry is “inactive”.

As to `COc1ccccc1NC(=O)C1=C(C)Nc2nc3ccccc3n2C1c1cccs1` (centres undefined), the Potency is 7.31 µM (active).

For the molecule `CC(=O)C1C(c2cccc(Oc3ccccc3)c2)NC(=O)NC1(O)C(F)(F)F` (centres undefined), the Potency entry is “inactive”.

In the case of `O=C(Nc1nnc(C2CC2)s1)c1ccccn1`, the Potency is 7.08 µM (active).

`O=C1c2ccccc2-c2ccccc2NC1O` (centres undefined): the Potency result was “inactive”.

`CCc1nnc(NC(=O)C2CCCN2S(=O)(=O)c2ccccc2)s1` (centres undefined): the Potency entry was “inactive”.

For `O=C(c1ccc(N2CCCC2=O)cc1)N1CCN(c2ccc(C(F)(F)F)cc2[N+](=O)[O-])CC1`, the Potency result is “inactive”.

Regarding `Cc1ccccc1NC(=O)Cc1nc(COC(=O)c2ccc(C(F)(F)F)cc2)cs1`, the Potency entry was “inactive”.

Take `Cc1ccc(-c2nc3c(C)cc(Br)cn3c2Cc2ccccc2)cc1`: the Potency entry is “inactive”.

In the case of `CCCOc1ccc(C2NC(=O)NC(c3ccccc3)=C2C(C)=O)cc1OCC` (centres undefined), the activity, negative = less viability was 6.35% [at 9.24 µM].

Consider `Cc1nnsc1S(=O)(=O)Cc1ccccc1Cl`, for which the Potency result was “inactive”.

For the molecule `CCOc1cc(-c2cc(-c3ccc(NC(C)=O)cc3)nc(N)c2C#N)ccc1O`, the Potency entry was “inactive”.

For `CCOC(=O)N1CCN(S(=O)(=O)c2ccc(C(=O)Nc3ccc(F)cc3F)cc2)CC1`, the Potency is 1.78 µM (active).

On to `Cc1nnc(OCC(=O)NCCC2=CCCCC2)c2ccccc12`, for which the Potency entry was “inactive”.

As for `O=C(Nc1ccc2c(c1)OCCO2)C(C1CC1)N1CCC(Cc2ccccc2)CC1` (centres undefined), the Potency result is “inactive”.

With `CN(Cc1ccccc1)C(=O)[C@@H]1CCCN1C(=O)[C@@H]1CCCN1C(=O)c1c(F)cccc1F`, the Potency entry was “inactive”.

For the molecule `CCOc1ccccc1NC(=O)Cn1nnc(C(=O)NCc2cccs2)c1N`, the Potency is 0.461 µM (active).

In the case of `CCc1oc(-c2ccc(OC)cc2)c(C(=O)OCCCCCO)c1C(C)OCCO` (centres undefined), the Potency entry is “inactive”.

`CCCNC(=O)C1(C)CCN(C(=O)c2ccccc2OC(F)(F)F)C1` (centres undefined): the Potency entry is “inactive”.

In the case of `CCCc1ccc(S(=O)(=O)N2CCN(C(=O)c3cc(C)on3)CC2)cc1`, the Potency result is “inactive”.

In the case of `CC(O)(c1cccc(F)c1)c1nc(-c2ccc3c(c2)OCO3)cs1` (centres undefined), the Potency entry is “inactive”.

In the case of `CCOc1cccc(-n2nnnc2-c2ccc(OC)cc2)c1`, the Potency was 5.8 µM (active).

`O=C1NC(c2ccc(-c3ccccc3[N+](=O)[O-])o2)C(C(=O)c2ccc(Cl)cc2)C(O)(C(F)(F)F)N1` (centres undefined): the Potency was 16.4 µM (active).

Regarding `COc1ccccc1NC(=O)C1=C(C)NC(=O)NC1c1ccc(C)s1` (centres undefined), the Potency entry is “inactive”.

Regarding `CCc1nc2ccc(C(=O)N3CCC(O)(Cc4ccccc4)CC3)cn2c1N(C)C(=O)Cc1ccccc1`, the Potency result was “inactive”.

As for `COc1ccc(NC(=O)COC(=O)C2COc3ccccc3O2)cc1` (centres undefined), the Potency entry was “inactive”.

Consider `CCCCn1nnnc1C(c1cc2ccccc2o1)N(C)Cc1ccc(Cl)c(Cl)c1` (centres undefined), for which the Potency result is “inactive”.

For the molecule `Nc1ncnc2c1ncn2[C@@H]1O[C@H](C(=O)NS(=O)(=O)c2c(Cl)nc3sccn23)[C@@H](O)[C@H]1O`, the Potency result is “inactive”.

`CCC(C)NC(=O)c1ccc(N2CCC3(CC2)OCCO3)c([N+](=O)[O-])c1` (centres undefined): the Potency result was “inactive”.

For the molecule `COc1ccc([C@H]2CC(=O)C[C@@H](CCn3cc(CC4CCCC4)nn3)O2)cc1`, the Potency entry was “inactive”.

Turning to `Fc1ccc2[nH]c3c(N4CCN(Cc5ccc6c(c5)OCO6)CC4)ncnc3c2c1`, the Potency is 23.1 µM (active).

Regarding `COc1ccc(C=C2CCC3C(CCCC34OCCO4)C2=O)cc1` (centres undefined), the Potency result was “inactive”.

With `COc1ccc(CNC(=O)C2CCCC2)cc1`, the Potency entry is “inactive”.

Consider `COc1ccc(/C=C2\CCc3ccccc3C2=O)c(OC)c1OC`, for which the Potency entry was “inactive”.

As to `CNc1cncc(-c2cccc(C(=O)N3CCOCC3)c2)n1`, the Potency entry is “inactive”.

With `CC(C)c1nccn1S(=O)(=O)c1cc([N+](=O)[O-])ccc1Cl`, the Potency entry is “inactive”.

Regarding `CC(C)C[C@H]1CNC(=S)N1C[C@H]1CCCN1C[C@H](Cc1ccc(O)cc1)N1C[C@H](Cc2ccc(O)cc2)N(CC2CCCCC2)C1=S`, the Potency is 20.6 µM (active).

As to `COC(=O)CSC1=C(C#N)C(c2ccccc2OC)C(C(=O)OC)C(=O)N1` (centres undefined), the Potency result was “inactive”.
